Beta2AR agonist – activates human beta-2 adrenergic receptor causing internalization; Am2.2-beta2AR cells, FAP receptor internalization, flow cytometry; response, % (test concentration not listed); 340,000 compounds, 0.43% hits; P07550;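 active means response above a set limit, near 3 SD of response in nonfluorescent compounds, cut at about 42% in these data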
Target sequence (P07550 whole entry, looked up): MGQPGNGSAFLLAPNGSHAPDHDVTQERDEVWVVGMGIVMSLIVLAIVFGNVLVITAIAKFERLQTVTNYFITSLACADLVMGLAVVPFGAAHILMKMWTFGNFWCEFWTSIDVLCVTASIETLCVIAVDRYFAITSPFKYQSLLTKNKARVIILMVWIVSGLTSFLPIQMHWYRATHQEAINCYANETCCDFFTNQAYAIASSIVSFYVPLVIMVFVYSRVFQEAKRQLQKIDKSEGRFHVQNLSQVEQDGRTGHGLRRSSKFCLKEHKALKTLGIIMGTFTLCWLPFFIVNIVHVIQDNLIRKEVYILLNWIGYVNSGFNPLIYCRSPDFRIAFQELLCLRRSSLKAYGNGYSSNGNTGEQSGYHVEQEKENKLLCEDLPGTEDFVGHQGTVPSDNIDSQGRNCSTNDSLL
KKLEB tox – CF airway cell cytotoxicity counter-screen; KKLEB CF airway cells viability, ATPlite luminescence, overnight; active compounds read low; cells stimulated with P. aeruginosa culture filtrate; activity change (cytotoxicity), % at 5 µM; 360,000 compounds, 0.36% hits; AID 602141;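 active means corrected activity change at or below -50% at 5 µM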
CF NFkB block – cystic fibrosis NF-kB activation inhibition | KKLEB NF-kB-GFP reporter, PAF-induced, GFP fluorescence overnight | inhibition, % at 5 µM | 360,000 compounds, 0.86% hits;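 active means at least 50% inhibition at 5 µM, scaled per plate between neutral and stimulator controls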;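 further: PAF is a Pseudomonas aeruginosa culture filtrate used as stimulus; plate controls were PAF-stimulated DMSO wells for no effect and unstimulated DMSO wells for full effect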
TRPM1 prom inh – inhibitors of MITF-driven TRPM1 promoter in melanoma cells; SK-MEL-5 TRPM1 promoter luciferase, 24 h; 330,000 compounds, 0.83% hits; inhibition, % at 12.5 µM;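 active means mean inhibition across replicates of 60% or more, whatever share of single replicates reaches that level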
HIF-2a inh – blocks HIF-2a reporter activity; inhibition, % at 18.8 µM; 786-0 RCC cells HIF-2a reporter, luciferase luminescence, overnight; 360,000 compounds, 0.72% hits;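 active means inhibition of the luminescence signal of 40% or more relative to plate controls, in a single-dose primary screen at 18.75 µM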
Peg3 prom inh – Peg3 promoter activity inhibition | AID 588405 | HeLa PEG-Prom luciferase reporter, luminescence, overnight | 360,000 compounds, 1.7% hits | inhibition, % at 20 µM;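 active means inhibition of at least 50% at 20 µM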
The depositor's hits bear a star; · = not tested or not shown. Hits are enriched below; roughly 2.8% of the tested compounds scored in any of these assays.

SMILES	Beta2AR agonist	KKLEB tox	CF NFkB block	TRPM1 prom inh	HIF-2a inh	Peg3 prom inh
O=C1c2ccccc2C(=O)c2c1ccc(O)c2O	18.9	-19.5	-8.1	-1.2	-15.2	-23.1
Cc1nc2ccccn2c1C(=O)N/N=C/c1ccc([N+](=O)[O-])o1	6.2	-1.5	-6.7	68.7*	-3.4	15.1
Cc1ccc(NC(=O)C2(C)CCN2C(=O)CCC2CCCC2)cc1C (stereo unspecified)	·	-17.4	18.9	·	11.3	23.7
Cc1scc(C(=O)N/N=C/c2ccco2)c1C	-7.5	5.3	-2.7	-41.4	-138.8	-156.3
Cc1c(C(=O)NCc2cccc([N+](=O)[O-])c2)sc(=O)n1Cc1ccc(C(C)C)cc1	·	-9.5	21.4	·	-5.5	14.4
CCc1nc2c(OCc3ccc(C(=O)N(C)C)cc3)cccn2c1N(C)C(=O)Nc1ccccc1OC	·	-14.3	10.9	·	8.9	-5.8
COc1ccc(/C=C2/Sc3ccc(C(=O)NCCN4CCCCCC4)cc3NC2=O)cc1	20.1	-7.5	4.6	95.3*	2.9	104.7*
NC(Cc1ccc(Cl)cc1)c1csc(Nc2cc(Oc3ccccc3)ncn2)n1 (stereo unspecified)	·	-6.4	19.8	·	-0.4	108.4*
CC(C)(CO)NCc1c(OCc2ccc(Cl)cc2)ccc2ccccc12	14.7	-1.3	10.8	-9.8	-54.3	53.7*
Nc1ccc(CC(N)c2csc(Nc3nncc4ccccc34)n2)cc1 (stereo unspecified)	·	-3.0	5.3	·	-6.0	9.1
Cc1cc2nc(-c3ccc(SCC(=O)Nc4ccc(S(=O)(=O)N5CCCC5)cc4)nc3)[nH]c2cc1C	24.6	-53.7*	23.3	-28.4	-193.5	-78.0
O=C(Nc1cccc(O)c1)N1CCOCC1	6.0	-2.9	2.7	-0.6	20.3	1.7
O=C1/C(=N\S(=O)(=O)c2cccs2)C([n+]2ccccc2)=C([O-])c2ccccc21	8.2	-0.4	67.9*	104.2*	43.8*	35.1
CCOc1ccc(C(CN2CCOCC2)C(C)=O)cc1OC (stereo unspecified)	·	1.4	17.0	·	-10.2	58.4*
CN(C)CC(=O)c1ccc(-c2ccccc2)cc1	5.7	-5.2	3.9	-6.9	29.1	3.8
Cc1ccc(N2C(=O)CS/C2=C(\C(Cl)=C(Cl)Cl)[N+](=O)[O-])cc1	12.3	21.8	-7.5	-1.5	-9.9	2.1
CCCCc1c(-c2ccccc2OC)ncn1CCc1ccccc1	·	·	·	·	13.9	·
O=C1c2ccccc2C2=Nc3ccccc3SC(c3cccc(F)c3)C12 (stereo unspecified)	2.0	-18.0	31.3	-0.5	28.1	57.9*
COc1ccc(-c2nn(-c3ccccc3)cc2/C=N/N=C(N)N)cc1OC	8.8	-14.0	12.5	94.4*	15.2	104.0*
COc1ccccc1C(=O)Nc1nnc([C@@H]2C[C@H](O)[C@@H](CO)O2)s1	·	11.3	-5.6	·	5.0	-9.9
C[C@H](CO)N1C[C@H](C)[C@H](CN(C)C(=O)Nc2ccc(C(F)(F)F)cc2)Oc2ncc(-c3cccnc3)cc2C1=O	·	-4.0	-19.0	·	10.2	0.7
COC(=O)c1cnc(Nc2nc(C(N)Cc3ccc(Cl)cc3)cs2)nc1C(F)(F)F (stereo unspecified)	·	-16.2	15.7	·	17.4	95.9*
COc1c(Cl)cnn(-c2ccccc2)c1=O	-5.3	7.3	6.1	4.0	11.2	17.9
O=C1C=CC(=O)N1c1ccc(OC(F)F)cc1	-389.1	-6.1	10.5	34.9	50.3*	104.5*
COc1ccc(OC)c2cc3ccccc3cc12	13.6	-3.0	-52.6	26.9	-28.9	54.9*
SMILES	Beta2AR agonist	KKLEB tox	CF NFkB block	TRPM1 prom inh	HIF-2a inh	Peg3 prom inh
CC[C@H](C)Cc1cn([C@@H](CCCN=C(NC(=O)OC(C)(C)C)NC(=O)OC(C)(C)C)C(=O)NCCCCCCCCCCC(=O)N2CCN(C(=O)OC(C)(C)C)CC2)nn1	8.8	-2.1	10.6	16.4	1.2	54.5*
COc1cccc(Nc2nc(C(N)Cc3ccc(F)cc3)cs2)n1 (stereo unspecified)	·	-28.2	36.9	·	-8.8	113.9*
O=C1C=CC(=O)c2c(O)c(CO)c(CO)c(O)c21	2.3	19.7	7.6	102.8*	-6.1	-8.3
COc1cc(/C=N/NC(=S)Nc2cccc(C(=O)O)c2)ccc1O	-3.9	-6.4	-2.7	40.2	43.3*	12.1
O=C(N/N=C/c1cc(Br)ccc1O)c1ccncc1	5.4	-9.9	20.8	76.4*	-0.7	31.1
Cc1cccc(C)c1-n1nnnc1C(c1ccnc2ccccc12)N1CCOCC1 (stereo unspecified)	·	·	·	·	18.1	·
CCc1nc2ccc(C(=O)NCCc3c[nH]c4ccccc34)cn2c1N(C)CCCc1ccccc1	·	16.8	-41.5	·	15.5	60.9*
CCCCC[C@@H](C)N1C[C@@H](COCc2ccccc2)Oc2cc(N3CCC[C@@H]3COC)ccc2S1(=O)=O	·	·	·	·	-27.8	·
CC(C)NC[C@H](O)c1ccc(O)c(O)c1	·	35.3	-6.1	3.6	0.6	5.1
COc1cc(/C=C/c2ccc3cccc(O)c3n2)cc(OC)c1OC	26.6	-4.3	8.1	77.6*	-59.9	95.2*
Cc1ccc(NC(=O)CSc2nc3ccccc3c3nc(CCn4cncc4C)nn23)c(C)c1	4.8	-19.2	4.7	-13.7	5.6	95.6*
C[C@@H]1CN([C@@H](C)CO)C(=O)c2cc(NC(=O)Nc3ccccc3)ccc2O[C@@H](C)CCCCO[C@H]1CN(C)C(=O)Nc1ccc(C(F)(F)F)cc1	·	-16.5	-52.9	·	4.2	11.8
CCCCOc1cc(C(=O)OCCN(CC)CC)ccc1N	-4.1	1.6	-10.9	-0.8	4.2	1.7
C[C@@H]1O[C@@H](O[C@H]2[C@H](Oc3cc(O)c4c(c3)OC(c3ccc(O)cc3)CC4=O)O[C@H](CO)[C@@H](O)[C@@H]2O)[C@H](O)[C@H](O)[C@H]1O (stereo partly specified)	6.8	-54.5*	-6.2	-3.9	1.2	-2.0
CCCSc1nc2c(cnn2-c2ccc(C)cc2)c(=O)[nH]1	3.6	-6.4	21.6	2.3	17.2	61.4*
O=C(Cn1nc(-c2ccccc2)ccc1=O)Nc1ccc(-n2cnnn2)cc1	9.1	-0.2	-15.2	4.8	20.6	17.0
COc1ccccc1C(=O)/C=C/c1ccc(N2CCCCC2)c([N+](=O)[O-])c1	0.0	-34.0	-2.0	4.7	43.9*	104.5*
O=C(O)CNC(=O)c1ccc(OC(F)F)cc1	1.2	-5.8	16.8	8.8	8.6	-1.0
CCCCn1nnnc1C1(C)CCC(=O)N1CCCn1ccnc1 (stereo unspecified)	·	·	·	·	11.0	·
CC(NC(=O)C12CC3CC(CC(C3)C1)C2)C(=O)NN=Cc1ccc([N+](=O)[O-])o1 (stereo unspecified)	3.2	-5.9	14.2	62.1*	-19.1	17.6
